Records with an inconclusive call do not appear. The source made the active and inactive calls. Unless noted, the call rests on the fitted dose curve; in most records, active means well fitted curve in the direction sought with a large enough effect; inconclusive means small, poorly fitted or top-dose-only effect, or another doubt; inactive means no such curve, though single readings can be large; an effect the other way counts as inactive or inconclusive.
Columns and labels:
[1] = biological target: DNA repair nuclease/redox regulator APEX1 (Homo sapiens) (UniProt P27695); assay: qHTS Validation Assay for Inhibitors of the Human Apurinic/apyrimidinic Endonuclease 1 (APE1) (AID 1705;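 further: TAMRA fluorescence gain over two minutes as APE1 cuts a quenched THF abasic duplex; series mostly up to about 57 µM; on the % scale 0 is the no-effect control and ±100 the full control effect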)
DNA repair nuclease/redox regulator APEX1 (Homo sapiens), sequence (P27695 whole entry, looked up): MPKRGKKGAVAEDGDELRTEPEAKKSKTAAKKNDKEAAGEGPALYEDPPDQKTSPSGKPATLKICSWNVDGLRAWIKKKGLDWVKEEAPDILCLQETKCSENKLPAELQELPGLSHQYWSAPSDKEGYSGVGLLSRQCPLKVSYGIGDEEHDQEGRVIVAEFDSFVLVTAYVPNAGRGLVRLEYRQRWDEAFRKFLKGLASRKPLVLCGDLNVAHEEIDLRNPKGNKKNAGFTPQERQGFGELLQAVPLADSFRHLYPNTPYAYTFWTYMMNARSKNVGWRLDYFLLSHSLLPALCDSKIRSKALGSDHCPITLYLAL
Outline: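 Activity read as rising fluorescence (598 nm emission, 525 nm excitation) from incision of a TAMRA/BHQ-2 duplex carrying a THF abasic site (50 nM). Compound and enzyme sat 15 min at RT before substrate start; signal change between first and third 60-s reads.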

[2] = Counterscreen for APE1 Inhibitors: Fluorescent Dye Displacement Validation Assay (AID 1707);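 further: plate controls were ThO with dsDNA and no compound for no effect and ThO without dsDNA for full effect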
Outline: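 Assay buffer: Tris-HCl pH7.5 with 50mM NaCl, 2 mM MgCl2, 0.01% Tween-20. Dye 250 nM, duplex 50 nM final. Readout: decrease in ThO endpoint fluorescence, 480 nm excitation, 540 nm emission.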

[3] = biological target: Ferritin light chain (Equus caballus) (UniProt P02791); assay: qHTS Validation Assay for Identification of Novel General Anesthetics (AID 2323); further: series mostly up to about 77 µM; on the % scale 0 is the no-effect control and ±100 the full control effect
Ferritin light chain (Equus caballus), sequence (P02791 2-175 limits assumed): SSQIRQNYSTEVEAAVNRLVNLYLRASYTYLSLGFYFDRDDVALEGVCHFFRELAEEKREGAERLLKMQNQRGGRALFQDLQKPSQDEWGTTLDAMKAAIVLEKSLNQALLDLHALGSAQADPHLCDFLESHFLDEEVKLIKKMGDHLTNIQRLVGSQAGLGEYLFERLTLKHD
Outline: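 Competitive displacement of the profluorescent anesthetic 1-AMA (50% saturated, PBS) from 10 uM apoferritin, 10 min, room temperature. Activity is normalized 380/535 nm fluorescence; concentration-response fitted with a four-parameter Hill equation.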

[4] = biological target: ATP-dependent DNA helicase Q1 (Homo sapiens) (UniProt P46063); assay: qHTS Validation Assay for Inhibitors of RecQ-Like Dna Helicase 1 (RECQ1) (AID 2353);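 further: plate controls were DMSO vehicle for no effect and enzyme-free control for full effect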
Outline: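 50 nM RECQ1T1 preincubated 15 min with compound in Tris pH 8.0 buffer with MgCl2, DTT, Tween-20 and 2.5 ug/ml poly(dI-dC); started with 200 nM TAMRA/BHQ-2 forked duplex and 2 mM ATP. Unwinding read as fluorescence (525/598 nm), two reads 2 h apart.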

[5] = Quantitative high throughput screen for delayed death inhibitors of the malarial parasite plastid, 96 hour incubation (AID 488745); further: nearly all actives have a fitted effect of over 70% in size; further: potency means the concentration at half of the fitted maximal effect
Outline: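 Luciferase-expressing P. falciparum in erythrocytes (2% hematocrit, 0.1% parasitemia) incubated with compound for 96 h at 37 C, 5% CO2, in RPMI 1640 with 0.5% Albumax. Growth inhibition read as decreased luminescence.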

[6] = Quantitative high throughput screen for delayed death inhibitors of the malarial parasite plastid, 48 hour incubation (AID 488752); further: nearly all actives have a fitted effect of over 65% in size; further: potency means the concentration at half of the fitted maximal effect
Outline: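 Erythrocytes infected with firefly luciferase-expressing P. falciparum (2% hematocrit, 0.1% parasitemia) cultured with compound for 48 h at 37 C, 5% CO2, in RPMI 1640/0.5% Albumax. Growth inhibition read as loss of luminescence.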

[7] = biological target: M-phase phosphoprotein 8 (Homo sapiens) (UniProt Q99549); assay: qHTS Validation Assay for Inhibitors for MPP8 Chromodomain Interactions with Methylated Histone Tails (AID 488949); further: nearly all actives have a fitted effect of over 55% in size; further: potency means the concentration at half of the fitted maximal effect
M-phase phosphoprotein 8 (Homo sapiens), sequence (Q99549 whole entry, looked up): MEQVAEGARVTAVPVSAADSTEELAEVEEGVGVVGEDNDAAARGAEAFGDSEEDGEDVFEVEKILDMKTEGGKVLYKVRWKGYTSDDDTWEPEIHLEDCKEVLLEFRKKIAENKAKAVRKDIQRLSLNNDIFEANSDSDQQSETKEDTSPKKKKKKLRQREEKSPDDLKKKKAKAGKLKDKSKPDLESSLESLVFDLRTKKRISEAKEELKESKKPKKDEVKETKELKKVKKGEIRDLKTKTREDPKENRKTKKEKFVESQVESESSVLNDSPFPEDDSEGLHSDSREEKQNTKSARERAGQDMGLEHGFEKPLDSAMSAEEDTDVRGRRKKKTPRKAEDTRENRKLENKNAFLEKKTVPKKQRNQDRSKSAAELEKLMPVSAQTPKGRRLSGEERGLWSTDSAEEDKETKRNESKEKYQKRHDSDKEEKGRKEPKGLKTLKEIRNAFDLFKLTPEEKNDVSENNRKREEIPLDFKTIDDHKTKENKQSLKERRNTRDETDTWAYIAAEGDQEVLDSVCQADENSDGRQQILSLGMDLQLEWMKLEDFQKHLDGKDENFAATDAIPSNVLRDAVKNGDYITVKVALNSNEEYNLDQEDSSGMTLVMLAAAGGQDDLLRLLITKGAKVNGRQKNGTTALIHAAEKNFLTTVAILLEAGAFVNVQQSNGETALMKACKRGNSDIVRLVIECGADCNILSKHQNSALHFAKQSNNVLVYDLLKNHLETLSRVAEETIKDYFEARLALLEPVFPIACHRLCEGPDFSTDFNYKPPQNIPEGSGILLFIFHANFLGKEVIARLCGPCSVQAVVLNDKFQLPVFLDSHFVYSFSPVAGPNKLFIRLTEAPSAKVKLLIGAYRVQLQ
Outline: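 AlphaScreen proximity signal from streptavidin donor and Ni-chelate acceptor beads (10 ug/mL each) reported binding of MPP8 to trimethyl-K9 H3(1-18) peptide, both at 50 nM. The complex formed 30 min before a 30 min compound exposure at room temperature, in PBS pH 7.4.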

[8] = biological target: Transient receptor potential cation channel subfamily V member 1 (Homo sapiens) (UniProt Q8NER1); assay: HTS Assay for Compounds that Act as Enhancers of the Vanilloid Receptor 1 (AID 488979); further: 0% is about no effect
Transient receptor potential cation channel subfamily V member 1 (Homo sapiens), sequence (Q8NER1 whole entry, looked up): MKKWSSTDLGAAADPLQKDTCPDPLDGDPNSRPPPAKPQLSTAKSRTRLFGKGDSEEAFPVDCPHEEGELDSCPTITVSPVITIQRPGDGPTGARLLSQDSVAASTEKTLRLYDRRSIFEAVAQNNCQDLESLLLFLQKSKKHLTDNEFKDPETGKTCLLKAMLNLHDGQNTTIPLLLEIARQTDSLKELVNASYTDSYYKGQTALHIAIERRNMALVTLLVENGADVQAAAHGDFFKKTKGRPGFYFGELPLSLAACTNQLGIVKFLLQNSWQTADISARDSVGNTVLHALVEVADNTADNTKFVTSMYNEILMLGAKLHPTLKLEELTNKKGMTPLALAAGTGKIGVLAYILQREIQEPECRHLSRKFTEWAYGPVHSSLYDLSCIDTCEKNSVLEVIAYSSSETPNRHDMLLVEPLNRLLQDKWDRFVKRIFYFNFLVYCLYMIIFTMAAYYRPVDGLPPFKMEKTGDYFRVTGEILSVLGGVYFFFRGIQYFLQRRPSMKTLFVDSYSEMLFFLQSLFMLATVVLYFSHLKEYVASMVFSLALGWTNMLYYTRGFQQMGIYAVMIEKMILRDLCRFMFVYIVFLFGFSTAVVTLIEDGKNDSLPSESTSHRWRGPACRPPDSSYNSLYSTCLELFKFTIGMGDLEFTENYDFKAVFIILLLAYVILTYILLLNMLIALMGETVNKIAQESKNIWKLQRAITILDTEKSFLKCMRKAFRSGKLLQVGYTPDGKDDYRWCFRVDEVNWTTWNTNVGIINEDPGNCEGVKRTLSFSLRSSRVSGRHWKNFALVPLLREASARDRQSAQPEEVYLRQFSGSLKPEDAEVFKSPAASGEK
Outline: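 TRPV1-expressing cells loaded with Fluo-8 calcium dye; compounds added and calcium influx read kinetically for 3 min (agonist phase), then capsaicin at EC20 added and read 2 min more for enhancement. Fluorescence ex 480/em 520 nm.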

[9] = biological target: Thyrotropin receptor (Homo sapiens) (UniProt P16473); assay: qHTS Assay for Antagonists of the Thyroid Stimulating Hormone Receptor (AID 488980); further: series mostly up to about 58 µM; 0% is about no effect
Thyrotropin receptor (Homo sapiens), sequence (P16473 whole entry, looked up): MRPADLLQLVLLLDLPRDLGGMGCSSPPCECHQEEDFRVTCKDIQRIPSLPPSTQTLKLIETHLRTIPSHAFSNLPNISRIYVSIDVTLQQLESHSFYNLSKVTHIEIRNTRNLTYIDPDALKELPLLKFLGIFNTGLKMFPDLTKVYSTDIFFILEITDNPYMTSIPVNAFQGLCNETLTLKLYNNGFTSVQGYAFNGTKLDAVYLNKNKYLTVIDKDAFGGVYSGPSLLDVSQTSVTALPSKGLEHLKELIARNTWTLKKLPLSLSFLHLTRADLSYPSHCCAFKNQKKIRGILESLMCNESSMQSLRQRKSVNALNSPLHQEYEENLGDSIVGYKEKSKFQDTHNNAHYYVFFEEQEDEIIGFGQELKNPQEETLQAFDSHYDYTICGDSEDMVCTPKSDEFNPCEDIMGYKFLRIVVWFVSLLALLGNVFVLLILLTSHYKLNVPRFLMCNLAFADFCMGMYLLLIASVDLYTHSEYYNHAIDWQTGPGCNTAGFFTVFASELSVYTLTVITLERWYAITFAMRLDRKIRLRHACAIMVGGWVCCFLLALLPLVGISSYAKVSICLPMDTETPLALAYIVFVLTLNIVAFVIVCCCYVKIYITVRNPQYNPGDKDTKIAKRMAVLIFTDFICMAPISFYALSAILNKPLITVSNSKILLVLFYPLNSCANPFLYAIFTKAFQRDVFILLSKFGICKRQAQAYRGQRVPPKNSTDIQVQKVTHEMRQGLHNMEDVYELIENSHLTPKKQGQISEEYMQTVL
Outline: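 Inhibition of cAMP raised by EC80 TSH (4 nM final) was read by HTRF, with lysate cAMP competing against cAMP-d2 for cryptate antibody after 30 min at room temperature. The cells were transfected HEK293 held in phosphodiesterase inhibitor RO 20-1724 at 70 uM.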

[10] = biological target: Thyrotropin-releasing hormone receptor (Homo sapiens) (UniProt P34981); assay: qHTS for Small Molecule Agonists and Allosteric Enhancers of Human TRH Receptor: Validation Screen for Agonists (AID 493127;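 active means calcium activation more than 3 SD above the typical response in the agonist read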; further: 0% is about no effect); details: TRH receptor agonist cell assay; at 2 µM; stronger effect = higher value
Thyrotropin-releasing hormone receptor (Homo sapiens), sequence (P34981 whole entry, looked up): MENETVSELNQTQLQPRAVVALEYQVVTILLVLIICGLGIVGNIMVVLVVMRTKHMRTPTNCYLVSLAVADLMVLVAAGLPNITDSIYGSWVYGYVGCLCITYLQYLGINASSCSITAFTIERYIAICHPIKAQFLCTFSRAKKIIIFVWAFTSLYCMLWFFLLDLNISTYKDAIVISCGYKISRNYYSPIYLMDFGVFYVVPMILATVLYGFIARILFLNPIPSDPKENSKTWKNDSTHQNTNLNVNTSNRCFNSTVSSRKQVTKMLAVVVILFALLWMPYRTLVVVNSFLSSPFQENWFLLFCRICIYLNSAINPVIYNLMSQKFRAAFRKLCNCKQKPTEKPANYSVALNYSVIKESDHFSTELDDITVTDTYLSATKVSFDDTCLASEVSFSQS
Outline: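 TRHR cells loaded with fluo-8 calcium dye; FDSS kinetic fluorescence (Ex 480/Em 530) read at 1 s/cycle after 23 nL compound addition. Agonist-mode calcium response recorded before the 10 nM TRH (EC20) addition.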

[11] = biological target: Galactokinase (Homo sapiens) (UniProt P51570); assay: qHTS Validation Assay for Inhibitors of Human Galactokinase (GALK) (AID 493189); further: 0% is about no effect
Galactokinase (Homo sapiens), sequence (P51570 whole entry, looked up): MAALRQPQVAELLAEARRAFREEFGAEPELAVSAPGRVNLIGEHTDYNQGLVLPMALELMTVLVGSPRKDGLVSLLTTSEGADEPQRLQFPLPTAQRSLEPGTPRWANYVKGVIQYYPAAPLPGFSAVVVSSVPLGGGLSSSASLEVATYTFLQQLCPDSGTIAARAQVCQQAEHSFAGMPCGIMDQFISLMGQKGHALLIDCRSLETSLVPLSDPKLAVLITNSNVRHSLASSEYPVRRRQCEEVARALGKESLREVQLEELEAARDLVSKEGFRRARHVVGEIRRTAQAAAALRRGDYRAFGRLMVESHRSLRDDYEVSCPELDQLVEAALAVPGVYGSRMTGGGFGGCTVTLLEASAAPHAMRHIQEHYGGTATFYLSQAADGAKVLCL
Outline: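 Inhibition was measured as remaining ATP, detected by luciferase luminescence after a 1 h room-temperature reaction. Final conditions: 5 nM GALK, 100 uM galactose, 35 uM ATP, pH 8.0 HEPES buffer.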

[12] = biological target: Voltage-gated inwardly rectifying potassium channel KCNH2 (Homo sapiens) (UniProt Q12809); assay: qHTS Assay for Small Molecule Inhibitors of the Human hERG Channel Activity (AID 588834);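 further: lower thallium flux fluorescence means stronger hERG block; nearly all actives have a fitted effect of over 50% in size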; further: potency means the concentration at half of the fitted maximal effect
Voltage-gated inwardly rectifying potassium channel KCNH2 (Homo sapiens), sequence (Q12809 whole entry, looked up): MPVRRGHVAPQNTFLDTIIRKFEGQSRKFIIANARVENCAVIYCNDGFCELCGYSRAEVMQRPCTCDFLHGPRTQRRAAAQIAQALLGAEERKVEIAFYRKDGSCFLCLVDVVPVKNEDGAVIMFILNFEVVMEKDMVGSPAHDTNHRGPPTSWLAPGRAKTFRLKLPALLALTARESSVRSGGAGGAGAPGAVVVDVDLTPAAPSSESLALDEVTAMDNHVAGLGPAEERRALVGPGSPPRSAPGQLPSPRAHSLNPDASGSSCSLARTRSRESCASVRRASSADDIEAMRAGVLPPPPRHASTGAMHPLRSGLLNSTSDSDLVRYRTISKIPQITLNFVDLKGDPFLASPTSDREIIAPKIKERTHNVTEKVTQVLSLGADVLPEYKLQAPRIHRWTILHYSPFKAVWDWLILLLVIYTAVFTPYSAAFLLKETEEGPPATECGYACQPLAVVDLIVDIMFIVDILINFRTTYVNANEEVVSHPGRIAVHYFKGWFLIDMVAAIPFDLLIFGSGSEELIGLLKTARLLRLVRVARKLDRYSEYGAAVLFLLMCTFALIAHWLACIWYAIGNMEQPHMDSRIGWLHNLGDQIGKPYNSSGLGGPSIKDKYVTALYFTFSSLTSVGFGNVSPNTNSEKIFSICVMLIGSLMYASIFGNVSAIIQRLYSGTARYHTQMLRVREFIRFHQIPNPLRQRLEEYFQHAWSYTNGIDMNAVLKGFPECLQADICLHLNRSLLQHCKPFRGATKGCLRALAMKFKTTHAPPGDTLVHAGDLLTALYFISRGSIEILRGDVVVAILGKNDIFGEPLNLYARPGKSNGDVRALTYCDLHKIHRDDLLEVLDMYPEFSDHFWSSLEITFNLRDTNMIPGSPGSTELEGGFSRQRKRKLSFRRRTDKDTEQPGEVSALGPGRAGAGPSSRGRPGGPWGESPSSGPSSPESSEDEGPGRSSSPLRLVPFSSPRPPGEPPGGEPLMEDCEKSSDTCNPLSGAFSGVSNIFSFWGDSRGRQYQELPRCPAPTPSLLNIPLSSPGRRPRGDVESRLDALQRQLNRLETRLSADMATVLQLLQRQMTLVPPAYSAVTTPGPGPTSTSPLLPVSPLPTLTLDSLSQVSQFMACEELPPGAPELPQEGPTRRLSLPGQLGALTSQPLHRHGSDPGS
Outline: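 Kinetic FDSS fluorescence; U2OS + hERG BacMam (~100 virus particles/cell); FluxOR Tl+ flux; ~10 min cpd; AC50 (Hill).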

[13] = biological target: Glutathione peroxidase 1 (Homo sapiens) (UniProt P07203); assay: Primary qHTS Assay for Inhibitors of Recombinant Selenoprotein Glutathione Peroxidase 1 (GPX1) (AID 1845191); further: on the % scale 0 is the no-effect control and ±100 the full control effect; nearly all actives have a fitted effect of over 65% in size
Outline: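 Recombinant GPX1 (10 nM final) was preincubated with compound for 30 min at room temperature, then reacted with 1 mM GSH, 0.5 mM CHP, 0.5 mM NADPH and 100 nM glutathione reductase; NADPH fluorescence (340/450 nm) was read at 0 and 15 min.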

[14] = qHTS drug screen for cell cycle checkpoint inhibitors in PARPi-resistant BRCA-mutant ovarian cancer cell lines. (AID 1963452; calls by dose curve); details: PEO1/OlaR viability, CellTiter-Glo luminescence, 96 h, stronger effect = lower value
Outline: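 PEO1, PEO4 and PEO1/OlaR ovarian cancer cells, 600 per well, exposed 96 h at 37C to a dilution series. Viability read by CellTiter-Glo luminescence, normalized to DMSO and empty wells; activity summarized as Z-AUC.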

[15] = qHTS for differential inhibitors of proliferation of Plasmodium falciparum line D10 (AID 1877);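 further: parasites grown with compound for 72 h before DNA staining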; further: potency means the concentration at half of the fitted maximal effect
[16] = qHTS for differential inhibitors of proliferation of Plasmodium falciparum line Dd2 (AID 1882); details: Potency: Plasmodium falciparum Dd2 proliferation inhibition;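 further: series mostly up to about 29 µM; plate controls were DMSO vehicle for no effect and 0.29 µM artemisinin for full effect; nearly all actives have a fitted effect of over 65% in size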
Outline: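 Dd2-infected erythrocytes (0.3% parasitemia, 2.5% hematocrit final) incubated with compound 72 h at 37 C, 5% CO2; lysed with saponin/Triton buffer containing SYBR Green I, incubated overnight in the dark, then read by fluorescence (485/535 nm). Normalized to 0.29 uM artemisinin and DMSO.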

[17] = Validation screen for small molecules that induce DNA re-replication in MCF 10A normal breast cells (AID 463097); further: 0% is about no effect; nearly all actives have a fitted effect of over 60% in size
Outline: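 Read-out is Hoechst total nuclear intensity by fluorescence scanning imager, flagging increased high-DNA-content nuclei. Compounds were incubated with MCF 10A cells for 48 hr (37 C, 5% CO2) before 40 min staining.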

[18] = Validation screen for small molecules that induce DNA re-replication in SW480 colon adenocarcinoma cells (AID 504364); further: 0% is about no effect
Outline: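 SW480 cells (250/well) exposed 48 h at 37 C, 5% CO2, then Hoechst-stained 40 min. Nuclear DNA content imaged by fluorescence scanning (405 nm excitation, 500-530 nm emission); re-replication scored as increased nuclei with elevated intensity.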

[19] = measured here: PEO1 parental Z-AUC

CC(C)C[C@H]1C(=O)N2CCCC2[C@]2(O)O[C@](NC(=O)[C@@H]3C=C4c5cccc6[nH]c(Br)c(c56)C[C@H]4N(C)C3)(C(C)C)C(=O)N12 (stereo not given in full)
active: Potency [5] 9.28 µM | Potency [6] 8.28 µM
inactive: Potency [1] | Potency [2] | outcome [3] | Potency [4] | Potency [7] | outcome [8] | outcome [9] | activation [10] 0.625% | outcome [11] | Potency [12]

C[C@@H]1Cc2c([nH]c3ccccc23)[C@@H](c2c(F)cc(/C=C/C(=O)O)cc2F)N1CC(C)(C)F
inactive: Potency [13] | Z-AUC [14] -0.309
-0.807: Z-AUC ([14]; measured here: PEO4 Z-AUC)
-0.682: Z-AUC [14, 19]

CC(C)CN(C)c1nc(N)c(C(=O)N=C(N)N)nc1Cl
active: Potency [15] 7.08 µM | Potency [5] 8.28 µM | Potency [6] 10.4 µM | Potency [7] 44.7 µM | Potency [12] 2 µM
inactive: Potency [1] | Potency [2] | Potency [4] | outcome [9] | activation [10] 0.812% | outcome [11]

CC(=O)NCCc1ccc(O)c(O)c1
inactive: Potency [1] | Potency [2] | Potency [16] | outcome [3] | Potency [4] | outcome [17] | Potency [5] | Potency [6] | outcome [8] | outcome [9] | activation [10] 0.75% | outcome [11] | outcome [18] | Potency [12]

CCSC(N)=Nc1ccc(C(F)(F)F)cc1
inactive: Potency [1] | Potency [2] | Potency [15] | Potency [16] | Potency [4] | outcome [17] | Potency [5] | Potency [6] | Potency [7] | outcome [8] | outcome [9] | activation [10] -5.5% | outcome [11] | outcome [18] | Potency [12]

CO[C@H]1/C=C/O[C@@]2(C)Oc3c(C)c(O)c4c(O)c(c(/C=N\N5CCN(C6CCCC6)CC5)c(O)c4c3C2=O)NC(=O)/C(C)=C\C=C\[C@H](C)[C@H](O)[C@@H](C)[C@@H](O)[C@@H](C)[C@H](OC(C)=O)[C@@H]1C
-0.895: Z-AUC [14, 19]
inactive: Z-AUC [14] -0.749
-0.603: Z-AUC ([14]; measured here: PEO4 Z-AUC)

CCCCCCCCCCCCCCC/C=C/[C@@H](O)[C@H](NC(=O)CCCCCCCCCCCCC)OC (tested in a mixture with another compound)
inactive: Potency [1] | Potency [2] | Potency [15] | Potency [16] | outcome [3] | Potency [4] | outcome [17] | Potency [5] | Potency [6] | Potency [7] | outcome [8] | outcome [9] | activation [10] 1.19% | outcome [11] | outcome [18] | Potency [12]

From PubChem BioAssay (NCATS)
